“And” between values parts separate entries of the source, which are not always exact repeats. Identical values can stand only once. The whole screen tested about 420,000 compounds, of which about 50,000 (12%) were called active. A call without a number means that no potency is given here. Not shown: some 26% with an inconclusive outcome. The call rests on the fitted dose curve; in most records, active means well fitted inhibition curve with a large enough effect; inconclusive means small, poorly fitted or top-dose-only effect; inactive means flat fitted curve, though single readings scatter. For the sample, actives were picked, then their nearest neighbours and some compounds at random.
Potency means the concentration at half of the fitted maximal effect.

The nature of the test: qHTS for Inhibitors of human tyrosyl-DNA phosphodiesterase 1 (TDP1): qHTS in cells in presence of CPT. Further: nearly all actives have a fitted effect of over 55% in size. The note with it: chicken DT40 Tdp1-/-;hTDP1 cells + 20 nM CPT, ATP luminescence, 48 h; series mostly up to 46.2 µM. In short, it runs like this: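 Chicken DT40 Tdp1-/- cells stably complemented with human TDP1 were seeded at 400 cells/well in medium containing 20 nM camptothecin, exposed to pin-transferred compounds, and grown at 37 °C for at least 48 hr. Viability was read as ATP luminescence.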
On the technique in general: In qHTS, concentration-response curves come from the screen itself.
Consider `COCCn1c(=O)c(CCc2ccccc2)nc2cnc(N3CCNCC3)nc21`, for which the Potency entry was “inactive”.
Consider `COc1ccc(OCCCC(=O)NCCc2ccccc2)cc1`, for which the Potency result was “inactive”.
With `COc1ccc(C(O)C(O)(C(=O)OC(C)C)c2ccc(C)cc2)cc1` (stereo unspecified) the entry was “inactive”.
Consider `CCCCN1C(=S)NC[C@@H]1C(C)CC` (stereo partly specified), for which the Potency entry was “inactive”.
`COc1ccccc1C(=O)Nc1ccnn1C1CCN(C(=O)C(C)(C)C)CC1`: the Potency result is “inactive”.
With `O=C(CN1C(=O)CCS(=O)(=O)c2ccccc21)NCc1ccc(F)cc1` the entry was “inactive”; with `O=Nc1c(O)cc(O)c2ccccc12`, “inactive”; with `CN1c2ccc(C=O)c3c(C=O)ccc(c23)N(C)C1(C)C`, 20.6 µM (active).
The entry for `CC(=O)Nc1ccc(NC(=O)CSc2nnc3c4cc(Br)ccc4n(C)c3n2)cc1` is “inactive”; for `COc1nc(NC2CCCCC2)nc(N2CCCCCC2)n1` it is 22.4 µM (active).
Turning to `CCn1c(SCC(=O)Nc2ccc3c(c2)OCCO3)nnc1C(C)C`, the Potency entry was “inactive”.
For `c1coc(CNc2ncnc3ccccc23)c1`, the Potency was 7.08 µM (active) and 10.3 µM (active).
Regarding `COc1ccc(C(=O)OCC(=O)NCCCc2ccccc2)cc1OC`, the Potency entry is “inactive”.
With `CCCc1nc2ccccc2n1C(C)C(=O)NC(C)(C)C` (stereo unspecified) the entry was “inactive”; with `O=C(O)c1[nH]c2ccccc2c1C(c1cccc(O)c1)c1c(C(=O)O)[nH]c2ccccc12`, “inactive”.
In the case of `CC(=O)NCCC(=O)Nc1nc(C)c(Cc2ccc3c(c2)OCO3)s1`, the Potency result is “inactive”.
For `CCOc1ccc(CN(C)C(=O)c2ccc(=O)[nH]c2)cc1`, the Potency entry was “inactive”.
With `CS(=O)(=O)N(Cc1nc2sc3c(c2c(=O)[nH]1)CCCC3)C1CCCCC1` the figure was 20.6 µM (active); with `Cc1c(C(=O)NCC2CC2)sc(=O)n1Cc1cccc(F)c1`, “inactive”; with `COc1ccc(Cn2nnc3c(=O)[nH]c(C4CCN(C(=O)c5ccccc5Cl)CC4)nc32)cc1`, “inactive”.
With `CCN(CC)S(=O)(=O)c1ccc(N2CCOCC2)c(NC(=O)c2ccc(=O)n(C)n2)c1` the entry was “inactive”; with `COC(=O)C[C@@H]1C=C[C@@H](NS(=O)(=O)c2cccc(OC)c2)[C@@H](CO)O1`, “inactive”.
With `Clc1ccc(-c2nc3ccccn3c2CN2CCSCC2)cc1` the figure was 29.1 µM (active); with `CSc1nnc(-c2ccc(C(F)(F)F)cn2)o1`, “inactive”.
As to `CCCOc1ccc(F)cc1-c1cc(C(=O)Nc2ccc(F)c(Cl)c2)[nH]n1`, the Potency was 14.6 µM (active).
With `Fc1ccccc1N=C1Nc2cccc3cccc1c23` the entry was “inactive”; with `O=c1ccn([C@@H]2O[C@H](CNS(=O)(=O)c3cc4ccccc4s3)[C@@H](O)[C@H]2O)c(=O)[nH]1`, “inactive”; with `CC(=O)c1cccc(NC(=O)C2COc3ccccc3O2)c1` (stereo unspecified), “inactive”.
Take `CCN(CC)c1ccc2oc(=O)c(C)nc2c1`: the Potency is 5.17 µM (active).
The entry for `COc1ccc(C)cc1Nc1nc2ccccc2c2nnc(C)n12` is “inactive”.
The entry for `O=C(CCNS(=O)(=O)c1ccc(Br)s1)NCc1ccccc1Cl` is “inactive”.
Turning to `CCCC(=O)N1CCC1(C)C(=O)Nc1ccc(-n2cncn2)cc1` (stereo unspecified), the Potency entry was “inactive”.
Consider `O=C(O)c1cc(Cl)c(Cl)cc1C(=O)Nc1cccc2ncccc12`, for which the Potency entry is “inactive”.
The entry for `O=C(OCC(=O)N1CCCCC1)c1ccc(OC(F)(F)F)cc1` is “inactive”.
With `O=C(CCS(=O)(=O)c1cc(Br)cc2c1N(C(=O)C1CC1)CC2)Nc1ccc(C(F)(F)F)cc1` the entry was “inactive”; with `O=[N+]([O-])c1cc(S(=O)(=O)N2CCCC2)ccc1NN=C1CCCC1`, “inactive”.
The figure for `Cc1cccc(NC(=O)CSC(N)=O)c1C` is 25.9 µM (active); for `O=C(CN1C(=O)S/C(=C\c2ccccc2F)C1=O)NCCCn1ccnc1` it is “inactive”.
Take `CCOC(=O)C(C)n1cnc2c(nnn2-c2cccc(OC)c2)c1=O` (stereo unspecified): the Potency result is “inactive”.
With `O=C1CC(c2ccccc2)C(=O)N2C(=O)CC(c3ccccc3)C(=O)N12` (stereo unspecified) the entry was “inactive”; with `O=C(NCc1ccccc1)C1=C[C@@H](C2CCCCC2)C[C@@H](OCc2ccc(CO)cc2)O1`, 16.4 µM (active); with `O=C(Oc1cc(OC(=O)c2ccccc2)c2c(c1)OC(c1ccc(OC(=O)c3ccccc3)c(OC(=O)c3ccccc3)c1)[C@@H](OC(=O)c1ccccc1)C2)c1ccccc1` (stereo partly specified), “inactive”.
With `Cc1ccc2c(C)c(C(=O)N3CCC(N4CCC(C(=O)NC5CC5)CC4)CC3)oc2c1` the entry was “inactive”; with `O=C(NCCCN1CCCCCC1)C1CC(=O)N(C2CCCC2)C1` (stereo unspecified), “inactive”; with `CC1=NN(C(=O)c2ccc(Br)cc2)C(O)(c2ccccc2)C1` (stereo unspecified), “inactive”.
`COc1ccc(-c2nnc(SC(C)C#N)o2)cc1` (stereo unspecified): the Potency entry is “inactive”.
With `Cc1ccc(OCCNC(=O)CNC(=O)c2ccc(C)c(C)c2)cc1` the entry was “inactive”; with `COc1ccc(Nc2nc(N)nc(CSC(=S)N3CCC(C)CC3)n2)cc1`, “inactive”.
With `COc1cc(C(=O)NCc2nnc(SCC(=O)c3ccc(Cl)cc3)o2)cc(OC)c1OC` the entry was “inactive”; with `CCOC(=O)c1ccccc1OC(=O)Oc1ccccc1C(=O)OCC`, “inactive”.
As to `O=C(COc1ccccc1Cl)Nn1cnnc1`, the Potency result is “inactive”.
As to `Cc1occc1-c1nnc(SCC(=O)NC2(C#N)CCCC2)n1C`, the Potency result was “inactive”.
With `COC(=O)c1ccc(Nc2ncnc3sccc23)cc1` the entry was “inactive”; with `COc1ccc(C(=O)OCC(=O)c2ccc(Cl)s2)c(OC)c1OC`, “inactive”.
`Cc1nn(-c2ccc(N3CCCCC3)nn2)c(C)c1CCC(=O)NCc1ccccc1F`: the Potency result is “inactive”.
With `O=c1cnnc(Nc2ccccc2)[nH]1` the entry was “inactive”; with `O=C(Nc1ccc(CN2CCOCC2)cc1)c1cc(Cl)ccc1Cl`, “inactive”; with `O=C(NCc1ccccc1)C1c2ccccc2OCC(=O)N1CCCN1CCOCC1` (stereo unspecified), “inactive”.
Consider `COc1ccccc1CNC(=O)c1ccc(CS(=O)(=O)c2ccccc2)o1`, for which the Potency result is “inactive”.
With `C[C@H](CO)N1C[C@H](C)[C@@H](CN(C)C(=O)NC2CCCCC2)Oc2ccc(NC(=O)c3ccncc3)cc2C1=O` the entry was “inactive”.
With `CC(C)Oc1ccc(CCc2n[nH]c(=S)n2Cc2ccccc2)cc1` the figure was 25.9 µM (active); with `CCOC(=O)C(=CNc1cccc(C)n1)C(=O)OCC`, “inactive”.
With `Cc1ccc(Cc2nnc(SCC(=O)Nc3ccccc3C)[nH]c2=O)cc1` the entry was “inactive”.
On to `CN(Cc1nc(-c2cnccn2)no1)Cc1n[nH]c2c1CCCCC2`, for which the Potency entry is “inactive”.
Regarding `COc1ccc(CN2C(=O)C(CC(=O)NCCCCc3ccccc3)CC(C(=O)N3CCOCC3)=C2C)cc1` (stereo unspecified), the Potency result is “inactive”.
With `COc1cc(OC)cc(C(=O)NNC(=O)CNC(=O)c2ccc(Br)o2)c1` the entry was “inactive”.

The values are drawn from PubChem BioAssay AID686979 (National Center for Advancing Translational Sciences (NCATS), 2013).
